The values below come from PubChem BioAssay.

Active and inactive are the calls of the source. Unless noted, the rule behind the calls is not given here.

The test system of test [1] is Wnt5a (protein binding on small-molecule microarray). Nature of the test: Wnt5a binders on small-molecule microarray, primary screen, biophysical, 635/667 nm fluorescence (AID 1142).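 Note: fluorescence read at 667 nm with signal to noise per printed feature.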 The settings on record: 635 nm fluorescence, higher = more signal.
The nature of test [2]: cell viability in Huh7 cells, primary screen, cytotoxicity control for HCV replication inhibitor project, CellTiter-Glo luminescence, basal, 48 h (AID 1143).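 Note: Huh7 hepatoma cells carrying a hepatitis C replication reporter with no stimulus; test concentration not given here.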 The settings on record: Huh7 HCV replicon, higher = more signal, called active from +8 up or from −8 down. In general terms: Cellular ATP, detected with luciferase, serves as a proxy for viable cell number.
A short description of test [3]: P. aeruginosa biofilm formation inhibitors, primary screen, PAO1 strain, BacTiter-Glo luminescence, LB-PBS (AID 1144). The settings on record: 12 h, higher = more signal.
A short description of test [4]: CREB reporter modulators without forskolin, primary screen, cell-based, PC12, CRE-LacZ reporter, unstimulated (AID 1145). The settings on record: no forskolin, luminescence, 4.5 h, higher = more signal, called active from +8 up or from −8 down.
A short description of test [5]: CREB reporter modulators under forskolin, primary screen, cell-based, PC12, CRE-LacZ reporter, forskolin-stimulated (AID 1146).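 Note: PC12 cells with 6xCRE LacZ reporter stimulated by forskolin 10 µM; beta-galactosidase reporter signal reflecting CREB driven transcription.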 The conditions noted are these: luminescence, 4.5 h, higher = more signal, called active from +8 up or from −8 down.
Test [6] concerns the target Streptavidin (Streptomyces avidinii) (UniProt P22629). Briefly: streptavidin binders on small-molecule microarray, primary screen, artefact control for SMM compound annotation, biophysical, 635/667 nm fluorescence (AID 1147).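 Note: signal reflects streptavidin binding to arrayed compounds as a control protein.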 The conditions noted are these: streptavidin binding, higher = more signal.
Test [7] in a line: small-molecule binders of probe aInhba, primary screen, biochemical, small-molecule microarray, 635/667 nm fluorescence (AID 1148).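 Note: score merges 667nm spot fluorescence with signal-to-noise for antibody binding to printed compounds.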 The settings on record: higher = more signal.
For test [8], the target named is Torsin-1A (Homo sapiens) (UniProt O14656). Nature of the test: torsin A binders from cell lysate, primary screen, small-molecule microarray, wild-type, 635/667 nm (AID 1149). The conditions noted are these: COS7 hTOR1A-WT lysate, 635 nm fluorescence, higher = more signal.
For test [9] the target is unchanged. Nature of the test: small-molecule binders of mutant TOR1A in lysate, primary screen, cell lysate, small-molecule microarray, COS7 lysate, 635/667 nm fluorescence (AID 1150).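 Note: score pools 667 nm emission and signal to noise measuring lysate protein binding.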 The conditions noted are these: COS7 hTOR1A mutant lysate, 635 nm fluorescence, higher = more signal.
Test [10] relates to Sonic hedgehog protein (Shh). Nature of the test: small-molecule binders of Shh protein, primary screen, biochemical, small-molecule microarray, 635/667 nm fluorescence (AID 1151).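 Note: Shh protein binding to compounds spotted on small-molecule microarray slides; score combines spot fluorescence intensity with signal-to-noise across triplicate slides.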 The conditions noted are these: small-molecule microarray binding, 635 nm fluorescence; higher = more signal.

Sequence of Streptavidin (Streptomyces avidinii) (P22629 whole entry, looked up): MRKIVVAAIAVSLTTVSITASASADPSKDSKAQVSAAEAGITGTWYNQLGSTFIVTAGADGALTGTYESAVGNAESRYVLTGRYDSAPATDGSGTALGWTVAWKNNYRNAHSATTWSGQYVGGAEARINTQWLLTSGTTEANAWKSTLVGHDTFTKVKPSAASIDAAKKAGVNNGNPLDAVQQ
Sequence of Torsin-1A (Homo sapiens) (O14656 whole entry, looked up): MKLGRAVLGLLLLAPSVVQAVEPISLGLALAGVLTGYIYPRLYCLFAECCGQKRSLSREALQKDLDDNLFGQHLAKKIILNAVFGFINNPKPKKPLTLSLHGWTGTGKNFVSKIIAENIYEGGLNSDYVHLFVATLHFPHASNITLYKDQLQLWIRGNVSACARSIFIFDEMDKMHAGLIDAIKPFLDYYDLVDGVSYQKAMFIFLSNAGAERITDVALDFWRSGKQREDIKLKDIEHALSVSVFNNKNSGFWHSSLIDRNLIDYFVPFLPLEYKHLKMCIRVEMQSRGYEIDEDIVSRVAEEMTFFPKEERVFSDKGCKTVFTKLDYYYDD

Take `O=C1NC(=O)C2C1C=CC(C(O)C=Cc1ccc([N+](=O)[O-])cc1)N2Nc1ccccn1` (stereo not given): the composite z-score in test [1] was 0.421; in [6], -0.208; in test [7], 0.0694; with Torsin-1A (Homo sapiens) [8] it was 0.151; in the test with Torsin-1A (Homo sapiens) [9], 0.13; in [10], 0.809. Moreover, the z-score is 0.931 (inactive) in test [2], -1.23 (inactive) in test [3], 0.443 (inactive) in [4] and -0.28 (inactive) in test [5].

Regarding `Cc1ccc([C@@H]2CC=C(C(=O)O)[C@H](c3ccccc3)N2S(=O)(=O)c2ccc(C)cc2)cc1`, the composite z-score in [1] was found to be 0.382; in test [6], 1.77; in [7] it was 0.277; with Torsin-1A (Homo sapiens) [8], 0.385; with Torsin-1A (Homo sapiens) [9], 0.528; in test [10], 0.157. In addition, the z-score in test [2] was -0.385 (inactive); in test [3] it was 0.134 (inactive); in test [4], 0.332 (inactive); in [5], -0.311 (inactive).

Regarding `CC(C)(C)OC(=O)CC[C@]1(C(=O)N2CCCCC2)N=C(c2ccc(OCCCO)cc2)O[C@H]1c1ccccc1`, the composite z-score in test [1] was 0.836; in [6], 2.08; in test [7], -0.0112; with Torsin-1A (Homo sapiens) [8] it was 1.68; in the test with Torsin-1A (Homo sapiens) [9] it was 1.04; in test [10], 1.19. Besides, the z-score is -3.16 (inactive) in [2], 0.418 (inactive) in [3], 1.55 (inactive) in [4] and -1.85 (inactive) in test [5].

Turning to `O=C1C2C=CC(C(O)Cc3ccccc3)N(Nc3ccc([N+](=O)[O-])cc3)C2C(=O)N1c1ccccc1` (stereo not given), the composite z-score in test [1] is 0.331; in [6], 0.355; in test [7] it was 0.46; in the test with Torsin-1A (Homo sapiens) [8], 0.187; with Torsin-1A (Homo sapiens) [9], 0.222; in [10], -0.166. In addition, the z-score in [2] is -0.219 (inactive); in test [3], -0.138 (inactive); in test [4], -1.33 (inactive); in test [5], -0.0492 (inactive).

On to `CC1=C([C@H](O)CCc2ccccc2)[C@H](CO)[C@@H]2C(=O)N(Cc3ccccc3)C(=O)[C@@H]2C1`, for which the composite z-score was 0.079 in [1]; 0.925 in test [6]; -0.0451 in test [7]; -0.0669 with Torsin-1A (Homo sapiens) [8]; 0.279 in the test with Torsin-1A (Homo sapiens) [9]; 0.256 in test [10]. Besides, the z-score was -0.932 (inactive) in [2], -1.43 (inactive) in test [3], 0.851 (inactive) in [4] and -0.425 (inactive) in [5].

Turning to `O=C(NCc1ccccc1)c1ccc(Br)cc1[N+](=O)[O-]`, the composite z-score was 0.146 in test [1]; -0.453 in test [6]; -0.183 in test [7]; 0.0031 with Torsin-1A (Homo sapiens) [8]; -0.232 with Torsin-1A (Homo sapiens) [9]; 0.0923 in [10]. Also, the z-score in test [2] is -0.214 (inactive); in [3] it was 0.635 (inactive); in test [4], 0.685 (inactive); in [5], -0.554 (inactive).

For `C=CCC(OC(C)=O)[C@@H]1[C@@H](N(Cc2cccc3ccccc23)C(=O)c2ccc(C)cc2)c2cc(OCCCO)ccc2N1C(=O)c1ccc(-c2ccccc2)cc1` (stereo not given in full), the composite z-score in test [1] is -0.0459; in [6], 0.425; in [7], -0.0719; with Torsin-1A (Homo sapiens) [8], 0.0621; with Torsin-1A (Homo sapiens) [9] it was -0.213; in test [10] it was 0.0891. Moreover, the z-score is -0.552 (inactive) in [2], 0.528 (inactive) in test [3], 0.455 (inactive) in test [4] and 0.289 (inactive) in [5].

For `COc1cc(Cc2cc3c(c(CCc4ccccc4)n2)[Si](C(C)C)(C(C)C)OC3)cc(OC)c1OC`, the composite z-score is -0.179 in test [1]; 0.977 in test [6]; -0.159 in test [7]; 0.1 with Torsin-1A (Homo sapiens) [8]; 0.0658 with Torsin-1A (Homo sapiens) [9]; 0.553 in test [10]. In addition, the z-score in [2] was -1.86 (inactive); in test [3], -0.554 (inactive); in [4] it was -0.0989 (inactive); in test [5] it was 0.132 (inactive).

Turning to `CCOC(=O)C[C@H]1[C@H](OC(=O)c2ccccc2-c2ccccc2)[C@@H](NC(=O)c2ccc(-c3ccccc3)cc2)c2cc(OCCCO)ccc2N1C(=O)Cc1ccc(OC)cc1`, the composite z-score in test [1] is 0.17; in [6] it was 0.0511; in [7], 0.038; with Torsin-1A (Homo sapiens) [8], -0.153; in the test with Torsin-1A (Homo sapiens) [9], 1.02; in test [10] it was 0.56. Further, the z-score was 0.132 (inactive) in [2], 0.846 (inactive) in test [3], 2.3 (inactive) in test [4] and 0.41 (inactive) in [5].

Regarding `C=C[C@H](OC)[C@@H](OC(=O)Nc1ccc(SC)cc1)c1ccc(O)c(F)c1`, the composite z-score in [1] is 0.418; in test [6], -0.174; in test [7], -0.0695; with Torsin-1A (Homo sapiens) [8], 0.373; with Torsin-1A (Homo sapiens) [9], 0.23; in test [10], 1.6. The z-score was -0.731 (inactive) in test [2], -0.782 (inactive) in test [3], 5.83 (inactive) in test [4] and -0.362 (inactive) in [5].

Consider `CCCC[C@@H]1C[C@H]1[C@@H](NC(=O)c1cccs1)c1ccc(Cl)cc1`, for which the composite z-score in [1] was -0.29; in [6], -1.05; in test [7] it was -0.224; in the test with Torsin-1A (Homo sapiens) [8], -0.989; in the test with Torsin-1A (Homo sapiens) [9], -1.01; in test [10], -1.75. For the same compound, the z-score in test [2] was -3.19 (inactive); in test [3], -0.288 (inactive); in [4], 0.39 (inactive); in test [5], 0.958 (inactive).

As for `COc1ccc(NN2C(C(O)c3cc(OC)c(OC)c(OC)c3)C=CC3C(=O)N(C4CCCCC4)C(=O)C32)cc1` (stereo not given), the composite z-score in test [1] is 0.866; in test [6], 1.14; in test [7] it was 0.294; with Torsin-1A (Homo sapiens) [8] it was -0.125; in the test with Torsin-1A (Homo sapiens) [9], 0.236; in [10], 0.377. In addition, the z-score in test [2] was -1.6 (inactive); in test [3], -0.272 (inactive); in test [4], 0.285 (inactive); in [5], 0.907 (inactive).

Take `C#CCCCON=C1C[C@@H](O)[C@@H](O)[C@@H]2[C@@H]3C(=O)N(Cc4ccc5c(c4)OCO5)C(=O)[C@@H]3CC[C@@H]12`: the composite z-score in [1] is -0.323; in [6], 0.571; in test [7], -0.0245; in the test with Torsin-1A (Homo sapiens) [8], -0.345; with Torsin-1A (Homo sapiens) [9] it was -0.151; in test [10], 0.9. In addition, the z-score is -0.209 (inactive) in [2], 1.86 (inactive) in test [3], -0.56 (inactive) in test [4] and -0.157 (inactive) in [5].
